Laboratory results reported in PubChem BioAssay AID1222 (Sanford-Burnham Center for Chemical Genomics, 2008).
Fewer than 10 of roughly 190,000 compounds were called active. Not all results are given here. Potency and affinity values are given separately. A number with no mark means an inactive call.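 How the source made its calls: active means EC50 below 50 µM in the dose-response confirmation; inactive means the rest.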

Assay: protection against thapsigargin-triggered cell killing – 384-well, CSM14.1, ATP luminescence, primary screen (AID 1222);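 further: death triggered by thapsigargin at about 15 µM added after 2 h compound pretreatment; cell ATP read after overnight thapsigargin exposure of roughly 18 to 22 hours; reference of the scale not given here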
Settings: CSM14.1 thapsigargin-induced death rescue, at 20 µM, active compounds read high

SMILES	cellular ATP content (survival) [%]
CCCOC(=O)CN1C(=O)c2ccccc2C1=O	-2.4
Cc1ccc(S(=O)(=O)N(CC(=O)N/N=C/c2cccc(Cl)c2)c2cccc3cccnc23)cc1	4.7
CCC(Sc1nc(N)cc(=O)[nH]1)C(=O)Nc1cc(C)on1 (centres undefined)	1.6
COc1ccc(NC(=O)c2ccccc2NC(=O)CSc2ccc(C)cc2)cc1	4
Cc1ccc(C(=O)NNC2CC(=O)N(c3ccc4c(c3)OCCO4)C2=O)cc1 (centres undefined)	-0.8
NC(N)=NC(N)=Nc1ccc(SC(F)(F)F)cc1	0.3
COc1ccccc1-c1noc(CCC(=O)Nc2cc(C(F)(F)F)ccc2Cl)n1	1
O=C(Nc1cccc(-c2cn3cccnc3n2)c1)Nc1ccccc1F	-0.8
O=C(NNS(=O)(=O)c1ccccc1)c1ccc(S(=O)(=O)N2CCCCC2)cc1	-2.8
CSc1ccc(C(C(C(=O)c2cccs2)N2CCOCC2)N2CCOCC2)cc1 (centres undefined)	-1.7
CCCn1c(=O)c2ccccc2n2c(SCC(=O)NCc3cccs3)nnc12	2.6
COC(=O)C1=C(N)Oc2cc(C)n(Cc3cccnc3)c(=O)c2C1c1cc(OC)ccc1OC (centres undefined)	-3.1
O=C(COc1ncnc2scc(-c3ccccc3)c12)NC1CCCc2ccccc21 (centres undefined)	-2.4
O=c1ccccn1CCOc1ccccc1Cl	0.2
CCOC(=O)C1C(=O)C=C(c2ccc(Br)cc2)CC1c1ccco1 (centres undefined)	0.2
C[C@@H]1NC(=O)c2cc([N+](=O)[O-])cc(I)c2NCCCC[C@@H](C(N)=O)NC(=O)[C@H](CCC(=O)O)NC1=O	6.5
Cc1cc(C)n2nc(-c3ccsc3-n3c(C)ccc3C)cc2n1	6
Cn1c(=NC(=O)C2CCN(S(=O)(=O)c3cccs3)CC2)sc2ccccc21	-0.7
COC(=O)COc1ccc(S(=O)(=O)N2CCc3ccccc3C2)cc1C	-0.7
Cc1ccc(C(=O)/C=C/c2ccc(F)cc2)o1	-13.2

SMILES	cellular ATP content (survival) [%]
O=C(O)CCCn1cc(NC(=O)c2cc(F)c(F)cc2Cl)cn1	-2.1
COc1ccccc1CNC(=O)CCNC(=O)Cn1cnc2ccccc2c1=O	0.7
CC1(C)CC(=O)C2=C(C1)NC(=O)CC2c1cc2c(cc1Br)OCO2 (centres undefined)	-0.1
O=C(N/N=C/c1ccncc1)NC1CCCCC1	-0.5
COc1cc(C(=O)Nc2cccc(-c3cn4cccnc4n3)c2)cc(OC)c1OC	-2
O=C1c2ccccc2C(=O)C1C1=Nc2ccccc2NC(c2ccccc2)C1 (centres undefined)	4.7
Nc1ccc(Cc2nc3cc4ccccc4cc3[nH]2)cc1	-1.5
CCc1cccc(C)c1NC(=S)N(Cc1cccnc1)Cc1ccco1	-2.7
O=C(COc1ccc(Cl)cc1)N1CCN(C(=O)Cc2ccccc2)CC1	5.3
CCOC(=O)N1CCN(C(=O)c2cnn3ccccc23)CC1	2.2
O=C(N/N=C/c1cccc(Oc2ccccc2)c1)c1ccccc1Br	0
Cc1cccc(-n2cnc3cc(C(=O)N4CCc5ccccc54)ccc32)c1	-2.1
Cc1[nH]nc(Nc2ccc(O)cc2)c1[N+](=O)[O-]	-1.1
O=C(/C=C/c1ccco1)OCn1nnc2ccccc2c1=O	-0.7
Cc1cccc(-c2ncc(CN3CCN(CCC(C)C)C(CCO)C3)cn2)c1 (centres undefined)	0.8
COc1ccc(C2N(c3ccc(OC)cc3)C(=S)N3CCCN23)cc1 (centres undefined)	3.3
COc1ccccc1NC(=S)N(Cc1ccc(C)cc1)Cc1cccnc1	2.6
Cc1ccc(C(=O)NNC(=O)CSc2nnc(-c3ccccc3)n2Cc2ccccc2)cc1	-1.4
O=C(CSc1ncnc2nc[nH]c12)N1CCN(c2ccccc2)CC1	0.6
CC1CCN(CCC(=O)N/N=C/c2ccc([N+](=O)[O-])cc2)CC1	-1.3

SMILES	cellular ATP content (survival) [%]
CC(C)C(=O)c1cn(CC(=O)N2CCCc3ccccc32)c2ccccc12	0.1
O=C(NC1CCCCC1)C(c1ccc2ncccc2c1)N(Cc1ccco1)C(=O)c1ccc2c(c1)OCCO2 (centres undefined)	14.1
O=C(CCCC(=O)N(c1ccc2c(c1)OCCO2)C(C(=O)NC1CCCCC1)c1ccc(F)cc1)Nc1ccccn1 (centres undefined)	-0.3
COc1ccc(CN(C(=O)c2nsc(Cl)c2Cl)C(C(=O)NC2CCCCC2)c2ccc(OC)cc2)cc1 (centres undefined)	-2.1
O=C(NC1CCCCC1)C(c1ccc2ncccc2c1)N(Cc1ccc(F)cc1)C(=O)c1cccs1 (centres undefined)	-1.3
O=C(NC1CCCCC1)C(c1ccc2ncccc2c1)N(Cc1ccc2c(c1)OCO2)C(=O)c1cccs1 (centres undefined)	-4
COc1ccc(C(C(=O)NC2CCCCC2)N(C(=O)CCCC(=O)Nc2ccccn2)c2ccc3c(c2)OCCO3)cc1 (centres undefined)	3.5
O=C(NC1CCCCC1)C(c1ccc2ncccc2c1)N(Cc1ccccc1)C(=O)c1cccs1 (centres undefined)	-2.1
O=C(NC1CCCCC1)C(c1ccc2ncccc2c1)N(Cc1cccs1)C(=O)c1cccs1 (centres undefined)	-8.2
OC(C#CCN1CCOCC1)(c1ccccc1)C1CC1 (centres undefined)	-0.9
COc1ccc(C(CC(=O)O)NC(=O)Cc2ccccc2)cc1OC (centres undefined)	-3
C=CCOc1ccc(C2CC(C)=NN2c2ccccc2)cc1 (centres undefined)	6.2
Cc1ccc2c(c1)nnn2C1CCN(CC(=O)NCc2ccccc2F)CC1	3.5
COc1cc(C(C#N)N2N=C(c3ccccc3)CC2c2ccccc2)ccc1O (centres undefined)	0.2
CN(C)c1nc(N/N=C/c2ccccc2O)nc(Nc2ccc(F)cc2)n1	-6.9
Fc1cccc(Cc2noc(CN3CCC(c4ccncc4)CC3)n2)c1	1.8
O=C(COc1ccc(Cl)cc1Cl)NCCCCc1ccccc1	-2.7
CS(=O)(=O)N1CCCC(C(=O)NCc2ccc(F)cc2)C1 (centres undefined)	0.6
CC(=O)Nc1sc2c(c1C(c1ccccn1)N1CCN(C)CC1)CCCC2 (centres undefined)	-0.7
